Laboratory results: PubChem BioAssay (NCI)
Compounds without any hit were thinned out: in the full panel of roughly 83,000, 20% have a hit.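 A percent growth of 40 corresponds to 60% growth inhibition; 0 means no net growth; -100 means all cells died. Active threshold: below 10.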 Unmarked numbers belong to inactive results. The source made the active and inactive calls.

What was measured:
Assay in all cases: NCI-60 one-dose screen, 48 h (100 = growth as untreated, 0 = no growth, -100 = all killed)
Details in all cases: 10 µM unless noted
T-47D breast = test system: T-47D breast
BT-549 breast = test system: BT-549 breast
MDA-MB-435 melanoma = test system: MDA-MB-435 melanoma
SW-620 colon = test system: SW-620 colon
MCF7 breast = test system: MCF7 breast
HCT-116 colon = test system: HCT-116 colon
HCC-2998 colon = test system: HCC-2998 colon
KM12 colon = test system: KM12 colon

| SMILES | growth (T-47D breast) | growth (BT-549 breast) | growth (MDA-MB-435 melanoma) | growth (SW-620 colon) | growth (MCF7 breast) | growth (HCT-116 colon) | growth (HCC-2998 colon) | growth (KM12 colon) |
| --- | --- | --- | --- | --- | --- | --- | --- | --- |
| CNC(=O)c1cc(Oc2ccc3nc(NC(=O)Nc4ccc(Cl)c(Cl)c4)sc3c2)ccn1 | 21.3% | 32.1% | 22.6% | 50.4% | 32.2% | -13.3% (active) | 63.4% | 56.8% |
| CC(C)(C)C(=O)/C=C/c1ccc([N+](=O)[O-])cc1 | 65.8% | 78.5% | 47.1% | 20% | 8.67% (active) | 42.2% | 119% | 31.9% |
| COc1ccc(/C(C)=C(\c2ccc(Cl)cc2)c2ccc(OCCN3CCCC3)cc2)cc1 | 45.9% | 57.9% | 39.2% | 25.1% | 13% | 23.6% | 87% | 24.5% |
| COc1cccc(/C=C/C(=O)c2cc3c(N)c(C(=O)Nc4cccc(Cl)c4C)sc3nc2C)c1 | 9.1% (active) | -22.3% (active) | -20.4% (active) | -28.7% (active) | 3.5% (active) | -34.2% (active) | -79.8% (active) | -19.6% (active) |
| Cc1ccc(-c2cc(C(=O)N3N=C(c4ccc(N)cc4)CC3c3ccc(Cl)cc3)c3ccccc3n2)cc1 (configuration not stated) | 35.9% | 30.8% | -61.7% (active) | 33.8% | 17.8% | 11.8% | 37.9% | 27.9% |
| CCCCc1oc2ccccc2c1C(=O)c1ccc(O)cc1 | 75.3% | 70.1% | 52.2% | 99.8% | 104% | 83.2% | 460% | 76.4% |
| COc1ccc2cc(-c3ccc(-c4ccc(C(=N)N)s4)s3)ccc2c1 | -9.45% (active) | 98.6% | 0.918% (active) | -64.3% (active) | -60.9% (active) | -29.5% (active) | -58.1% (active) | -14.5% (active) |
| COc1ccc2c(c1)c(-c1nc(-c3cn(C)c4ncccc34)cs1)cn2CCO | 10.1% | 76.9% | 86.5% | 93.6% | 12% | 74.2% | 95.1% | 49.5% |
| CC1(C)OC(=O)C(=Cc2cccc(Br)c2)C(=O)O1 | 92.7% | 108% | 108% | 102% | 102% | 102% | 113% | 111% |
| Nc1c(C(=O)Nc2ccncc2)sc2nc3c(cc12)CCCCC3 | 25.7% | 50.4% | 67% | 105% | 58.5% | 66.4% | 85.3% | 75.6% |
| Clc1ccc(-c2nc(-c3c[nH]c4ncccc34)cs2)cc1 | 62.4% [100 µM] | 47.2% [100 µM] | 89.2% [100 µM] | 74.3% [100 µM] | 66.7% [100 µM] | 38.6% [100 µM] | 90.2% [100 µM] | 76.1% [100 µM] |
| COc1ccc(-c2cc(C(=O)N3N=C(c4ccc(N)cc4)CC3c3ccccc3)c3ccccc3n2)cc1 (configuration not stated) | 38.2% | 41.3% | -20% (active) | 23.4% | 24.1% | 17.8% | 59.9% | 25.1% |
| Cc1c2cnccc2c(C)c2c1c1cc(C3OCCCO3)ccc1n2C | -4.56% (active) | -37% (active) | -28.1% (active) | 4.71% (active) | 0.909% (active) | 1.45% (active) | -15.1% (active) | 5.75% (active) |
| COc1cc2ncnc(Nc3ccc(F)c(Cl)c3)c2cc1OCC(=O)N1CCN(c2ccc(F)cc2)CC1 | 75.2% | 101% | 96.5% | 101% | 83.8% | 88.7% | 98.1% | 100% |
| Cn1cccc1/C=C1\C(=O)Nc2ccccc21 | 18.2% | 89.6% | 103% | 99.5% | 12.3% | 102% | 48.8% | 21.8% |
| CCN(CC)CCN(CCN(CC)CC)c1ccccc1 | 89.3% | 54.3% | 103% | 95.8% | 100% | 74.6% | 91.5% | 108% |
| Cc1ncc(C(=O)Nc2ccc(CN3CCN(C)CC3)c(C(F)(F)F)c2)cc1C#Cc1cnc(N)c2ccncc12 | -37.3% (active) | 22.9% | -94% (active) | -59.5% (active) | -72% (active) | -87.6% (active) | -89.3% (active) | -70% (active) |
| CN1CCN(Cc2cc(NC(=O)c3cccc(C#Cc4cccc5[nH]nc(N)c45)c3)cc(C(F)(F)F)c2)CC1 | 49% | 46% | -21.4% (active) | -45.2% (active) | -23.4% (active) | -86.8% (active) | -70.9% (active) | 13.7% |
| Cc1cc(C)cc(Nc2ccc([N+](=O)[O-])c(NCCN3CCOCC3)n2)c1 | 56.3% | 9.31% (active) | -30.1% (active) | 31% | 13.2% | 5.31% (active) | 9% (active) | 15.4% |
| N#CC(C#N)N=Nc1ccc(Cl)cc1Cl | 24.3% | 94.8% | 111% | 87.3% | 73.6% | 66.1% | 109% | 101% |
| Cc1ccc(S(=O)(=O)n2cc(C3C(Cl)C(=O)N3c3ccc(N4CCOCC4=O)cc3)c3ccccc32)cc1 (configuration not stated) | 51% | 48.3% | -21.2% (active) | 26.1% | 20.8% | 16.5% | 86.6% | 85.6% |
| CCOC(=O)C(=Cc1cccc(C#N)c1)C(=O)OCC | 38.8% | 71.2% | 55.4% | 27.9% | 24.3% | 20.9% | 110% | 54.8% |
| COc1ccc(Cc2cnc(NC(=O)c3sc4ccccc4c3Cl)s2)cc1 | 34.5% | 34.7% | -39.1% (active) | 25% | 17.5% | 15.1% | 25.6% | 16.7% |
| C=CCN=C(N)SCCCCCCSC(N)=NCC=C | 55.9% | 84.9% | 99.3% | 94.7% | 90.9% | 75.5% | 93.1% | 97.5% |
| C[N+](C)(C/C=C/c1ccccc1)Cc1ccccc1 | 94.4% | 96.1% | 101% | 100% | 100% | 95.5% | 95.8% | 95.4% |
| C=CC(=O)N1CCN(c2ccc3cccc(NC(=O)c4cnc(C)cn4)c3n2)CC1 | 28.2% | 34.3% | 33.1% | 48.7% | 48.2% | 27.4% | 72.4% | 23% |
| CCc1cccc(Sc2cc(C(=O)N3Cc4ccc(OCCN(C)C)cc4C3)ccc2O)c1 | 37.2% | 70.1% | 64.1% | 41.9% | 24.8% | 49.5% | 75% | 23.5% |
| COc1cccc2c(N=NC(=O)c3ccc(S(N)(=O)=O)cc3)c(O)[nH]c12 | 92.9% | 94.3% | 100% | 94.8% | 91.1% | 99.4% | 113% | 101% |
| O=c1[nH]cnc2c1C(c1ccc(Br)cc1)c1sc3c(F)cccc3c1O2 (configuration not stated) | 83.9% | 99.1% | 100% | 90.6% | 77.3% | 98.9% | 111% | 88.8% |
